# PubChem BioAssay (Tox21)
# Inconclusive results are not listed. Values without a mark were called inactive. Calls follow the shape of the dose curve; as a rule, active = well fitted inhibition curve with a large enough effect in the signal ratio in the repeat runs (not every such curve was filed as active); inconclusive = weak or mixed curves, or effect the other way; inactive = no such curve, though single readings can be large or run the other way; the % refers to the signal ratio.
# Molecular target: Vitamin D3 receptor (Homo sapiens) (UniProt P11473)
# Assay: qHTS assay to identify small molecule antagonists of the vitamin D receptor (VDR) signaling pathway (AID 743223)
# Conditions: VDR-UAS-bla HEK293T, beta-lactamase FRET ratio, 16 h; series mostly up to 61 µM; activity change, negative = inhibition: at the top concentration
# Excerpt: U.S. Tox21 Program National Center for Advancing Translational Sciences [NCATS] NIH Chemical Genomics Center [NCGC] U.S. Environmental Protection Agency [EPA] National Institutes of Environmental Health Sciences [NIEHS] National Toxicology Program [NTP] U.S. Food and Drug Administration [FDA] Tox21 Assay Overview: The vitamin D receptor (VDR), a member of nuclear hormone receptor superfamily, plays a critical role in calcium homeostasis and bone metabolism. It is also involved in cell differentiation and growth, and thrombogenicity.
# Tox21 Assay Protocol Summary: VDR-bla cells were dispensed at 2,000 cells/5 uL of assay medium per well into black wall/clear-bottom 1536-well plates using a Multidrop Combi (Thermo Fisher Scientific, Waltham, MA) dispenser. After the assay plates were incubated at a 37C and 5% CO2 for 4 h, 23 nL of compounds dissolved in DMSO, positive controls or DMSO only was transferred to the assay plate by a Pintool station (Kalypsys, San Diego, CA), followed by addition of 1 uL of 1alpha, 25-Dihydroxy Vitamin D3 (3 nM, final concentration in the wells) using a Bioraptr Flying Reagent Dispenser (FRD) workstation (Beckman Coulter, Indianapolis, IN). The plates were incubated at 37C and 5% CO2 for 16 h, and then 1 uL of LiveBLAzerTM B/G FRET substrate was added using a Bioraptr FRD. The plates were incubated at room temperature for 2 h and fluorescence intensity was measured by an Envision plate reader (PerkinElmer, Shelton, CT).
# % is scaled to controls: 0 for no effect and ±100 for the full control effect.
# Sequence of Vitamin D3 receptor (Homo sapiens) (P11473 whole entry, looked up): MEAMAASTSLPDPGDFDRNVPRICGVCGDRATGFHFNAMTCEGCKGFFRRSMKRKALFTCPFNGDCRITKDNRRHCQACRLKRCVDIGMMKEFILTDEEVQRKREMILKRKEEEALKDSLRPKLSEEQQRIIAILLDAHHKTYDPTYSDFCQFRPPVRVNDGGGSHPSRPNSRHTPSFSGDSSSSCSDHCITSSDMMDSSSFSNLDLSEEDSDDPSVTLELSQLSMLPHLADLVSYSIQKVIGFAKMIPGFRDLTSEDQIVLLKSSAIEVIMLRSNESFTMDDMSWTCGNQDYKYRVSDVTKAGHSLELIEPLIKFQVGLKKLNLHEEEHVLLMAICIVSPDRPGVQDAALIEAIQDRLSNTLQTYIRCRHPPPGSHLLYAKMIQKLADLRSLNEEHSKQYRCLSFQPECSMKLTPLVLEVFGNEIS
row,Structure (SMILES),"activity change, negative = inhibition"
1,CCOC(=O)C(F)(F)F,1.37%
2,O=C(NCC1CN(c2ccc(N3CCOCC3=O)cc2)C(=O)O1)c1ccc(Cl)s1 (stereo not given),-4.39%
3,CC(COCCO)OCCO (stereo not given),3.68%
4,NC(N)=NCCC[C@H](N)C(=O)O,2.1% [at 6.95 µM]
5,COc1ccc(C(=O)N2CCN(CC(=O)N3CCOCC3)CC2)cc1,3.91%
6,Nc1ccc([N+](=O)[O-])c(C(F)(F)F)c1,19.1%
7,COc1ccc(C(=O)c2ccc(OC)cc2O)c(O)c1,-19.7% [at 78.8 µM]
8,NS(=O)(=O)c1ccc(N2CCCCS2(=O)=O)cc1,9.06%
9,Clc1ccc(Cn2c(CN3CCCC3)nc3ccccc32)cc1,-2.76%
10,NCC(=O)CCC(=O)O,0.282%
11,Cc1oc2c(NC(=O)c3c(Cl)cccc3Cl)cccc2c1C(C)(C)O,1.2%
12,CC(C)(C)Cl,1.62% [at 78.8 µM]
13,NCCCN1CCOCC1,-0.622%
14,Nc1ccc(N)c2c1C(=O)c1ccccc1C2=O,1.06%
15,CCC(Cl)CCC(Cl)C(Cl)CC(Cl)C(Cl)C(Cl)CCl (stereo not given),-8.19%
16,Nc1cc(C(=O)O)c(O)c(S(=O)(=O)O)c1,16.4%
17,CN(C)c1ccc(C(c2ccccc2)c2ccc(N(C)C)cc2)cc1,23.4%
18,CCCCNc1ccc(C(=O)OCCOCCOCCOCCOCCOCCOCCOCCOCCOC)cc1,-6.54%
19,C/C(=C(\CCOP(=O)(O)O)SC(=O)c1ccccc1)N(C=O)Cc1cnc(C)nc1N,2.53% [at 6.95 µM]
20,O=P(O)(OCc1ccccc1)OCc1ccccc1,-21.3%

row,Structure (SMILES),"activity change, negative = inhibition"
1,CN(C)C(=O)NC1(c2ccccc2)CCN(CC[C@@]2(c3ccc(F)c(F)c3)CN(C(=O)c3ccccc3)CCO2)CC1,-0.71%
2,CC(C)(C)OCC1CO1 (stereo not given),-0.143% [at 78.8 µM]
3,N=c1ccn2c(n1)O[C@H]1[C@H](O)[C@@H](CO)O[C@H]12,-7.32%
4,O=C1OC(CN2CCOCC2)CN1/N=C/c1ccc([N+](=O)[O-])o1 (stereo not given),-0.793%
5,CCCCCCCCCCCCCCCCOS(=O)(=O)O,9.05%
6,C=CCOC(=O)CCC1CCCCC1,3.65%
7,CN(C)c1ccc(CCO)cc1,-0.0291%
8,CCCNCC(O)COc1ccccc1C(=O)CCc1ccccc1 (stereo not given),-5.12%
9,CC(C)O.CC(C)O.CCOC(=O)/C=C(\C)O.CCOC(=O)/C=C(\C)O.[Ti],16.2%
10,CN(C)CCOC(c1ccccc1)c1ccc(Br)cc1 (stereo not given),-12.9%
11,CCCCc1ncc(/C=C(\Cc2cccs2)C(=O)O)n1Cc1ccc(C(=O)O)cc1,-18.7%
12,CC(=O)NO,-15.2%
13,CCO[Si](CCCCl)(OCC)OCC,-19.2%
14,CC[N+]1(CC)CCC(=C(c2ccccc2)c2ccccc2)C1C (stereo not given),-16.2%
15,CCOc1ccc(O)cc1,-17.4%
16,COCCCN1CCC(NC(=O)c2cc(Cl)c(N)c3c2OCC3)CC1,-2.18%
17,O=C(O)CC(=O)C(=O)O,-1.89% [at 78.8 µM]
18,CC(C)Nc1ccc(NC(C)C)c2c1C(=O)c1ccccc1C2=O,1.63%
19,COc1cc2c(cc1OC)C(C(C(=O)N(CCc1ccc(OC)c(OC)c1OC)CCc1ccc(OC)c(OC)c1OC)c1ccccc1)=NCC2 (stereo not given),-0.347%
20,NCc1ccccc1Sc1ccccc1CO,6.73%
